Several values for one entry are separate records, joined by “and”; a condition that tells them apart may be missing. Identical values can stand only once. The campaign covered roughly 16,000 compounds. About 5,700 (36%) were called active. About 24% were inconclusive and are not listed. Calls come from the whole dose curve; as a rule, active = well fitted curve in the direction sought with a large enough effect; inconclusive = small, poorly fitted or top-dose-only effect, or effect the other way; inactive = no such curve, though single readings can be large or run the other way. Some of the results follow.

Experimental findings from PubChem BioAssay AID1851 (National Center for Advancing Translational Sciences (NCATS), 2009) are described below.
% is set by controls: 0 for no effect and ±100 for the full control effect.

For the assay, the target named is Cytochrome P450 1A2 (Homo sapiens) (UniProt P05177). Briefly: Cytochrome panel assay with activity outcomes. As to conditions: recombinant CYP, pro-luciferin dealkylation, luminescence, p450-cyp1a2; series mostly up to 57.1 µM; activity, negative = inhibition: at the top concentration.
Sequence of Cytochrome P450 1A2 (Homo sapiens) (P05177 whole entry, looked up): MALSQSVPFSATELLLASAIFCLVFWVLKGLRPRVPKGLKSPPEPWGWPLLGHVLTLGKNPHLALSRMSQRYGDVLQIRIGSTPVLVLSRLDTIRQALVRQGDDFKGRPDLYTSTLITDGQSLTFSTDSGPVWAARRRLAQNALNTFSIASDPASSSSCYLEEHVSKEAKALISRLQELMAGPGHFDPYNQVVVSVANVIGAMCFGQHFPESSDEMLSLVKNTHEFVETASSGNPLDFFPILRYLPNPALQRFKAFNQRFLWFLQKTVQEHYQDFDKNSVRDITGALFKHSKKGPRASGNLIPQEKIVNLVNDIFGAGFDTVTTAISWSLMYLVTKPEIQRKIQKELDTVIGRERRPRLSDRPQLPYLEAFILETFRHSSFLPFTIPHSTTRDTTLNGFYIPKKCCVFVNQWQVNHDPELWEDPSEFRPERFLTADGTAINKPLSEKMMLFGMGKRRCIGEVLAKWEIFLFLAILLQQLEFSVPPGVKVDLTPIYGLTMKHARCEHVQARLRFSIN
As for `COc1ccccc1-c1nc(NCc2cccnc2)c2ccccc2n1`, the AC50 was 0.794 µM (active). Take `N/N=C1/CC(=O)NC(=O)N1`: the AC50 was 0.631 µM (active). Turning to `CCCNC(=O)OC[C@@H]1O[C@H](CCO/N=C(\C)CCN2CCCCc3nc(C)c(C)cc32)C=C[C@@H]1Oc1ccc(OC)cc1`, the activity, negative = inhibition was 3.81% [at 11.4 µM] (inactive). Consider `COc1ccc(Nc2ncc3c(n2)CC(c2ccc(C)cc2)CC3=O)cc1` (stereo unspecified), for which the AC50 is 14.1 µM (active). Consider `Cc1ccc(S(=O)(=O)N2CCOCC2)cc1NC(=O)COC(=O)CCC(=O)c1cccs1`, for which the “activity, negative = inhibition” value was -17.9% (inactive).

As for `CCOC(=O)c1[nH]c(C)c(C)c1C`, the AC50 is 0.501 µM (active). Still for that read-out and setting: the same measure for `Cc1sc(N)c(C(=O)c2cccc(C(F)(F)F)c2)c1C`: 15.8 µM (active).

Take `CN1CCN(CCCNC(=O)c2ccc(CSCc3cccc(Cl)c3)o2)CC1`: the “activity, negative = inhibition” value is -11% (inactive). As for `COc1cccc(C(=O)N2N=C(c3cccc(OC)c3)CC2(O)C(F)(F)F)c1` (stereo unspecified), the concentration at half-maximal activity (AC50) was 14.1 µM (active). On to `Cc1ccc(C)c2sc(NC(=O)c3ccc(N4CCCCC4)c([N+](=O)[O-])c3)nc12`, for which the “activity, negative = inhibition” value is 0.997% (inactive). As for `C/C(CCN1CCc2nc(-c3ccccc3)c(-c3ccccc3)cc2C1)=N\OC[C@@H](C)[C@H](OCc1ccccc1)C(C)C`, the activity, negative = inhibition is -4.9% [at 11.4 µM] (inactive).

As for `CN(C(=O)c1ccncc1)c1ccccc1`, the activity, negative = inhibition is -13.8% [at 11.4 µM] (inactive). With `O=C(Nc1ccccc1N1CCOCC1)c1ccc([N+](=O)[O-])cc1`, the “activity, negative = inhibition” value is -29.5% (inactive). As to `Cc1cccc(OCC(=O)N/N=C\C=C\c2ccc3c(c2)OCO3)c1C`, the AC50 was 5.01 µM (active).

As to `CS(=O)(=O)c1nc2ccccc2n1Cc1ccccc1`, the AC50 is 11.2 µM (active). Consider `O=C(CC1C(=O)NCCN1C(=S)Nc1ccccc1)Nc1ccc2c(c1)OCCO2` (stereo unspecified), for which the “activity, negative = inhibition” value is -16% (inactive). `CCOc1ccc(CCNC(=O)C2CCN(S(=O)(=O)CC)CC2)cc1OCC`: the “activity, negative = inhibition” value was -18.3% (inactive).

In the case of `Cc1noc(C)c1-c1nccc(N(C)C)n1`, the AC50 was 0.631 µM (active). Regarding `Cc1cccc(Nc2ccccc2C(=O)OCC(=O)N(C)C2CCS(=O)(=O)C2)c1C` (stereo unspecified), the AC50 result was “inactive”.

Take `NNC(=O)c1nn(-c2ccc(Cl)cc2)ccc1=O`: the AC50 is 15.8 µM (active). As for `COCCn1c(=O)c(-c2ccc(F)cc2)nc2cnc(N(C)C)nc21`, the AC50 was 2 µM (active). For `CCc1ccc(CSc2nccn2-c2ccccc2)cc1`, the AC50 was 1.26 µM (active).

Take `Cc1ccc(=O)n(-c2ccccc2)c1`: the AC50 is 31.6 µM (active). `Cc1ccc2ccccc2c1CSc1nc(N)nc2c1ncn2CC(C)C`: the “activity, negative = inhibition” value was -20.8% [at 2.29 µM] (inactive). Take `Cc1ccc(-c2[nH]n3c(=O)c4c(nc3c2C)CCCC4)cc1`: the AC50 is 2.51 µM (active). Take `Cc1cccc(CNc2ccnc(-c3cccnc3)n2)c1`: the AC50 is 0.126 µM (active).

Take `C=CCn1c(=O)c2c(nc(-c3ccc(S(=O)(=O)O)cc3)n2C)n(C)c1=O`: the “activity, negative = inhibition” value is -15% (inactive).

Take `COc1ccc(CSc2nnnn2C)cc1[N+](=O)[O-]`: the AC50 is 14.1 µM (active). Take `Fc1ccccc1OCCCCSc1ncccn1`: the AC50 was 14.1 µM (active). In the case of `O=C(c1ccc(Oc2ccc(C(F)(F)F)cn2)cc1)N1CCN(c2ccccc2)CC1`, the “activity, negative = inhibition” value was -23.5% (inactive). `O=C(Nc1cccc(F)c1)N1CC[C@@]2(CCCN(C(=O)c3cc(C(F)(F)F)cc(C(F)(F)F)c3)C2)C1`: the “activity, negative = inhibition” value was -14.9% (inactive). With `CN(C)S(=O)(=O)Oc1ccccc1C(=O)Nc1cccc(C(F)(F)F)c1`, the AC50 was 8.91 µM (active).

Regarding `CCNc1ncc2ncc(=O)n(C[C@H]3CCCO3)c2n1`, the AC50 was 10 µM (active). As for `CC(C)Cn1c(-c2ccc(Cl)cc2)cnc1SCC(=O)N1CCOCC1`, the AC50 was 12.6 µM (active). In the case of `O=C(NCC1CCC(C(=O)O)CC1)OCc1ccccc1` (stereo unspecified), the “activity, negative = inhibition” value is -3.85% (inactive). Turning to `CCc1ccc(C(=O)CN(C#N)c2nc(C)cc(C)n2)cc1`, the AC50 was 15.8 µM (active). `COc1cccc(CNc2ccc(F)c(Cl)c2)c1O`: the “activity, negative = inhibition” value is -22.8% (inactive). Take `Cn1c(=O)c2c(ncn2CC(COCc2ccccc2Cl)OCc2ccccc2Cl)n(C)c1=O` (stereo unspecified): the “activity, negative = inhibition” value was -8.25% (inactive).

On to `COc1ccc(C(Cl)=C(c2ccc(OC)cc2)c2ccc(OC)cc2)cc1`, for which the “activity, negative = inhibition” value is -17.5% [at 25.6 µM] (inactive). As for `CN1CCN(NC(=O)c2cccc(F)c2)CC1`, the “activity, negative = inhibition” value was -1.53% (inactive). Take `O=S(=O)(C[C@H](O)C(Cl)(Cl)Cl)NNc1ccccc1`: the activity, negative = inhibition is 0.811% [at 2.29 µM] (inactive).

With `Cc1cc(C)n(-c2ccc(Cl)c(C(=O)O)n2)n1`, the “activity, negative = inhibition” value was -1.29% (inactive). For `CC(C)c1ccccc1S(=O)c1ccccc1C(C)(C)O` (stereo unspecified), the activity, negative = inhibition is -10.7% [at 2.29 µM] (inactive). `Cc1cccc(C(=O)O/N=C(\N)c2cccc([N+](=O)[O-])c2)c1`: the AC50 was 2.51 µM (active). For `NCCOB(c1ccccc1)c1ccccc1`, the AC50 was 15.8 µM (active). As to `COCCn1c(=O)c(-c2cc(F)cc(F)c2)nc2cncnc21`, the AC50 is 2 µM (active). Same read-out and setting: with `COc1cc(S(C)=O)ccc1-c1nc2ncccc2[nH]1` (stereo unspecified) the figure was 0.251 µM (active); with `CC(=O)Nc1nonc1NC(=O)c1ccc(C(C)(C)C)cc1`, 1 µM (active). For the compound `COC(=O)c1scc(C)c1NC(=O)Cc1ccccc1`, the AC50 was 12.6 µM (active). Regarding `COc1cccc2cc3c(=O)oc4ccccc4c3nc12`, the AC50 is 0.0891 µM (active). Take `Cc1ccc(C(=O)N/C(=C\c2ccc([N+](=O)[O-])cc2)C(=O)NCCc2ccccc2)cc1`: the “activity, negative = inhibition” value is -18.3% (inactive). In the case of `O=C(NNS(=O)(=O)c1ccc(Cl)cc1)NC1CCCCC1`, the “activity, negative = inhibition” value is 5.14% (inactive). As to `CC(C)CN1CC[C@@]2(CCCN(C(=O)c3csnn3)C2)C1`, the “activity, negative = inhibition” value is -16.6% (inactive). Consider `COc1ccc(C2=CSC(/N=C/c3ccc(F)cc3)=NN2)cc1`, for which the AC50 was 2.82 µM (active). Turning to `CCOc1ccc(N(CC(=O)NCc2ccc(OC)cc2)S(=O)(=O)c2c(C)noc2C)cc1`, the “activity, negative = inhibition” value is -6.85% (inactive). On to `COCCn1c(=O)c(-c2ccccc2)nc2cnc(Nc3ccccc3)nc21`, for which the AC50 was 5.01 µM (active). In the case of `Clc1ccc(-c2nnc(CCc3ccccc3)o2)c(Cl)c1`, the AC50 is 0.708 µM (active). In the case of `COc1ccc2c(c1)C(c1ccc([N+](=O)[O-])cc1)=NNC(c1ccco1)=N2`, the AC50 was 5.01 µM (active). `CCCC[C@@H]1CN2[C@H](c3ccc(Br)cc3)[C@H](C)CC[C@H]2C(=O)O1`: the activity, negative = inhibition was 3.25% [at 11.4 µM] (inactive). On the same count and under the same terms, the same measure for `CC(C)[C@@H](OCc1ccccc1)[C@H](C)/C=N\O[C@@H](C)c1cn([C@H](CO)Cc2ccccc2)nn1`: -2.54% [at 11.4 µM] (inactive) and -7.97% [at 11.4 µM] (inactive). On to `CC1=C(CC(=O)O)c2cc(F)ccc2/C1=C\c1ccc(S(C)(=O)=O)cc1`, for which the AC50 is 12.6 µM (active). In the case of `CO[C@H]1COC(=O)[C@@H](Cc2ccccc2)NC(=O)[C@@H](C)COC(=O)C/C=C\[C@@H]1C`, the activity, negative = inhibition was -3.6% [at 11.4 µM] (inactive). Turning to `CN(C)c1ccc(-c2ccc3ncnc(NCc4ccccc4)c3c2)cc1`, the AC50 is 0.501 µM (active). As for `Cc1ccc(CNC(=O)CCc2c(C)nc3ncnn3c2C)cc1`, the “activity, negative = inhibition” value was -10.8% (inactive). With `N#Cc1c(-c2ccc(Cl)cc2)nc2n(c1=O)CCCS2`, the AC50 is 1.41 µM (active). For the compound `COc1ccc(NC(=O)N2CC[C@@]3(CCCN(C(=O)c4cccn4C)C3)C2)cc1`, the “activity, negative = inhibition” value was -11.7% (inactive).

Regarding `CCCNC(=O)OC[C@@H]1O[C@H](CCO/N=C\[C@@H](C)[C@H](OCc2ccccc2)C(C)C)C=C[C@@H]1Oc1ccc(OC)cc1`, the activity, negative = inhibition is -5.94% [at 11.4 µM] (inactive).

Regarding `Clc1ccc([C@H](Cn2ccnc2)OCc2csc3c(Cl)cccc23)c(Cl)c1`, the AC50 was 6.31 µM (active). For the compound `COc1ccc([N+](=O)[O-])cc1NC1C2CC3CC(C2)CC1C3` (stereo unspecified), the “activity, negative = inhibition” value was -13.9% (inactive). As to `CC1(C)CC(=O)C2=C(C1)Oc1nc3ccccc3cc1C2C(C#N)C#N` (stereo unspecified), the AC50 was 22.4 µM (active). Turning to `O=C(NNS(=O)(=O)c1ccccc1)c1cccnc1`, the activity, negative = inhibition was 2.15% [at 2.29 µM] (inactive). `Cc1ccc(OCCCC(=O)NCc2ccco2)cc1`: the AC50 was 14.1 µM (active). On to `COc1ccc(NC(=S)Nc2ncccc2C)c(OC)c1`, for which the AC50 was 1.12 µM (active). With `Cc1cc(NC(=O)c2cccc(F)c2)no1`, the AC50 was 17.8 µM (active). Take `CCN(CC)C[C@@H](O)CN1CCCCc2nc(C)c(C)cc21`: the activity, negative = inhibition was -9.64% [at 11.4 µM] (inactive). Regarding `O=C(NCc1ccccc1)C(c1ccc(F)cc1)N(Cc1ccco1)C(=O)c1ccccn1` (stereo unspecified), the “activity, negative = inhibition” value was 4.4% (inactive).

Regarding `CCCC[C@@H]1C[C@H]1C(NC(=O)c1ccco1)c1ccc(-c2ccccc2)cc1` (stereo partly specified), the AC50 is 5.01 µM (active). Turning to `COc1ccc(N2C(=O)CCC(C(=O)Nc3ccccn3)C2c2ccc(OC)c(OC)c2)cc1` (stereo unspecified), the “activity, negative = inhibition” value was -26.4% (inactive). Turning to `O=c1cnc2cnc(Nc3ccccc3)nc2n1C[C@H]1CCCO1`, the AC50 is 0.794 µM (active). Turning to `CC(C)NC(=O)CSc1nnc(C2CC2)n1-c1ccccc1`, the “activity, negative = inhibition” value was -6.62% (inactive). The same measure, in the same setting: with `C[C@@H](C[C@H](N)C(=O)O)C(=O)O` the figure was -18.7% [at 11.4 µM] (inactive); with `Cc1ccc(S(=O)(=O)N[C@H]2COC(=O)C/C=C\[C@@H](C)COC(=O)C/C=C\[C@@H]2C)cc1`, 0.253% [at 11.4 µM] (inactive) and 8.99% [at 11.4 µM] (inactive). Take `CCCS(=O)(=O)N1CCCC(C(=O)NCCCOCC)C1` (stereo unspecified): the “activity, negative = inhibition” value is 9.24% (inactive). Consider `COC(=O)c1ccc2ccn(CC(=O)NC3CCCCC3)c2c1`, for which the “activity, negative = inhibition” value was -26.7% (inactive). `Cc1ccc(C2(C)NC(=O)N(CC(=O)Nc3cc(C)on3)C2=O)cc1` (stereo unspecified): the “activity, negative = inhibition” value was 1.55% (inactive). `Cc1nn(-c2nc3ccccc3[nH]2)c(N)c1-c1ccc(Cl)cc1`: the AC50 is 5.62 µM (active). On to `COc1ccc(COC(=O)N/N=C2/C[C@@H](O)[C@@H](O)[C@@H]3[C@@H]4C(=O)N(c5cccc(Oc6ccccc6)c5)C(=O)[C@H]4CC[C@H]23)cc1`, for which the activity, negative = inhibition is 3.29% [at 11.4 µM] (inactive).

On to `COc1cc2cc(CN(CCCO)S(=O)(=O)c3ccccc3Cl)c(=O)[nH]c2cc1OC`, for which the “activity, negative = inhibition” value was -22.7% (inactive). Turning to `CCn1nc(C)c(NC(=O)/C=C/c2cnn(C)c2C)c1C`, the “activity, negative = inhibition” value was -12% (inactive). With `COC(=O)c1[nH]c(C)c(/C(O)=C2\C(=O)C(=O)N(CCN(C)C)C2c2cccs2)c1C` (stereo unspecified), the “activity, negative = inhibition” value is -24.7% (inactive). With `COc1ccc(OC)c2[nH]c(=O)c(CCNS(=O)(=O)c3ccccc3)cc12`, the AC50 was 12.6 µM (active).
